Test results taken from PubChem BioAssay AID449762 (Southern Research Specialized Biocontainment Screening …, 2010).
Hit rate of the full screen: of about 330,000 compounds, about 1,900 (0.58%) were called active. Inconclusive results (about 4%) are left out. Cut-off read from the data, not from the text of the source: inconclusive = inhibition above about 70% without an active follow-up result; inactive = below that. These entries were drawn from the full list. Results with a measured potency or affinity are listed apart.

test: M. tuberculosis growth inhibition, HTS (AID 449762);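 note: bacterial growth assessed after seven days of incubation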; details: M. tuberculosis H37Rv growth inhibition, 7H9 media; at 25 µM; hits give high values

Row | SMILES | inhibition
1 | Cc1cc(=O)oc2cc(NC(=S)NNC(=O)c3c(Cl)cnn3C)ccc12 | -1.94% (inactive)
2 | CCN(CC)C(=O)c1ccccc1NS(C)(=O)=O | -4.74% (inactive)
3 | C=CCNC(=O)CSc1nnc(-c2cccs2)o1 | 2.45% (inactive)
4 | CCNC(=O)CSc1nnc(-c2cccs2)o1 | 17% (inactive)
5 | Clc1ccc(OCCOCCN2CCCCC2)c(Br)c1 | -2.44% (inactive)
6 | CC(C)N1CCN(Cc2cccn2-c2cccnc2)CC1CCO (stereo unspecified) | -3.04% (inactive)
7 | CCOC(=O)C1(CCc2ccccc2)CCN(Cc2ccc(NC(C)=O)cc2)CC1 | -6.26% (inactive)
8 | COc1cc2ncnc(NCc3ccccc3F)c2cc1OC | 4.17% (inactive)
9 | CCc1ccc2[nH]c(=O)c(C(c3nnnn3CCOC)N3CCN(c4ccccc4)CC3)cc2c1 (stereo unspecified) | -6.34% (inactive)
10 | COc1ccc2cc(C(c3nnnn3CCc3ccccc3)N3CCC(O)CC3)c(=O)[nH]c2c1 (stereo unspecified) | -12.3% (inactive)
11 | COc1cccc(OC)c1C(=O)NC(=S)N1CCCCC1c1cccnc1 (stereo unspecified) | -6.76% (inactive)
12 | O=C(CCC(=O)c1cccs1)OCC(=O)c1ccc(F)cc1 | 1.25% (inactive)
13 | COCCn1c(C)cc(C(=O)COC(=O)c2c(C)nn(Cc3ccccc3)c2C)c1C | 20.6% (inactive)
14 | Cc1nn(Cc2ccccc2)c(C)c1C(=O)OCC(=O)c1cc(C)n(C2CC2)c1C | 63.9% (inactive)
15 | CSc1ccc(C(=O)C2CCCN(Cc3cccn3-c3cccnc3)C2)cc1 (stereo unspecified) | 9.15% (inactive)
16 | O=C(c1ccc2c(c1)OCO2)N1CCc2ccccc21 | -5.13% (inactive)
17 | Cc1nc(SCC(=O)c2cc3ccccc3oc2=O)c(C#N)c(-c2cccs2)c1C(=O)Nc1ccccc1 | 3.9% (inactive)
18 | Cc1nc(SCC(=O)c2cc3ccccc3oc2=O)c(C#N)c(-c2ccccc2)c1C(=O)Nc1ccccc1 | 17.1% (inactive)
19 | COc1ccccc1Nc1nc(-c2sc(NC(=O)CC(C)C)nc2C)cs1 | 1.91% (inactive)
20 | Cc1nc(NC(=O)c2ccccc2)sc1-c1csc(Nc2ccc(Cl)cc2Cl)n1 | 6.01% (inactive)
21 | Cc1ccc(C(C)C)c(OCC(=O)Nc2ccc(N3CCN(S(C)(=O)=O)CC3)cc2)c1 | -4.74% (inactive)
22 | CCCCCCSc1ccc([C@H]2N[C@@](CC(C)C)(C(=O)OC)[C@H]3C(=O)N(CC)C(=O)[C@@H]23)cc1 | -1.98% (inactive)
23 | COc1cc(NC(=S)NCCc2ccccc2)c(OC)cc1NC(=O)CC(C)C | -2.92% (inactive)
24 | CN1C(=S)SC(N(O)C(=O)Nc2cccc3ccccc23)C1(C)C (stereo unspecified) | 3.28% (inactive)

Row | SMILES | inhibition
25 | CN1C(=S)SC(N(O)C(=O)Nc2ccccc2)C1(C)C (stereo unspecified) | -1.59% (inactive)
26 | CC1=CSC2=NS(=O)(=O)CCN12 | -1.32% (inactive)
27 | COCCCNC(=O)c1c[nH]c2ccc(S(=O)(=O)N3CCC4(CC3)OCCO4)cc2c1=O | -4.78% (inactive)
28 | COc1ccc(-c2nnn(CC(=O)NC(=O)NC3CCCCC3)n2)cc1OC | -0.345% (inactive)
29 | O=C(Cn1nnc(-c2cccs2)n1)OC1CCCCC1 | 4.15% (inactive)
30 | O=C(NC(=S)NC1CCS(=O)(=O)C1)c1ccccc1 (stereo unspecified) | -12% (inactive)
31 | Cc1c(C(=O)N2CCC3(CC2)OCCO3)sc2ncnc(N3CCc4ccccc4C3)c12 | -0.89% (inactive)
32 | CC(C)CCn1nnnc1C(c1ccccc1)N1CCN(C)CC1 (stereo unspecified) | 5.26% (inactive)
33 | O=C(CNS(=O)(=O)c1cccs1)N1CCN(c2ccccn2)CC1 | 4.15% (inactive)
34 | CCOC(=O)N1CCN(C(=O)C2CCN(c3nnc(-n4cccc4)s3)CC2)CC1 | -4.54% (inactive)
35 | O=C(C1CCN(c2nnc(-n3cccc3)s2)CC1)N1CCOCC1 | -4.62% (inactive)
36 | CC1=NN(C(N)=S)C(=O)C1N=Nc1ccc(S(N)(=O)=O)cc1 (stereo unspecified) | 0.37% (inactive)
37 | CC1=NN(C(N)=S)C(=O)C1N=Nc1ccc(Br)cc1 (stereo unspecified) | 58.6% (inactive)
38 | Cc1ccc(S(=O)(=O)Nc2ccc3ccccc3n2)cc1 | 0.36% (inactive)
39 | Cc1nc2cc(-c3cccc(F)c3)nn2c(C)c1CCC(=O)NC(C)CCc1ccco1 (stereo unspecified) | -9.87% (inactive)
40 | COc1ccccc1-c1cc2nc(C)c(CCC(=O)NC(C)CCc3ccco3)c(C)n2n1 (stereo unspecified) | 2.39% (inactive)
41 | O=c1cc(O)nc(SCc2ccc(Cl)cc2)[nH]1 | -0.2% (inactive)
42 | COc1cc(-c2nnc(CSc3nnc(N)s3)o2)cc(OC)c1OC | -0.69% (inactive)
43 | Cc1nc(-n2nnc3ccccc32)c2c3c(sc2n1)CCCC3 | 4.15% (inactive)
44 | Cc1cc(=O)n2[nH]c(C)c(-c3ccc(Cl)cc3)c2n1 | -1.1% (inactive)
45 | CCCc1cc(=O)n2[nH]c(C)c(-c3ccc(OC)cc3)c2n1 | 35.8% (inactive)
46 | Cc1cc(NC(=O)Cn2nnc(-c3ccccc3NC(=O)c3ccccc3F)n2)no1 | -4.78% (inactive)
47 | CCCc1nc(Nc2nc3ccccc3o2)nc(C)c1C(=O)OCC | -21.6% (inactive)
48 | CCOC(=O)c1cnc(Nc2nc3ccccc3o2)nc1CSc1ncccn1 | 0.71% (inactive)

Row | SMILES | inhibition
49 | Cc1nnc(SCC(=O)N(Cc2ccccc2)C(C)(C)C)[nH]c1=O | 3.28% (inactive)
50 | O=C1c2ccccc2C(=O)N1Cc1ccc2c(c1)OCO2 | 4.9% (inactive)
51 | CC(C(=O)NC1CCCC1)N1C(=O)c2cccc3cccc1c23 (stereo unspecified) | -3.8% (inactive)
52 | CCOC(=O)c1cnc(-n2nc(C)cc2C)nc1Nc1cccc(C(=O)O)c1 | 19.4% (inactive)
53 | CCOC(=O)c1cnc(-n2nc(C)cc2C)nc1Nc1ccc(O)cc1 | -2.03% (inactive)
54 | COc1ccc(CN2CCn3ncc(C(=O)Nc4cccc(C)c4)c3C2=O)cc1 | 3.51% (inactive)
55 | COc1ccc(C(CNC(=O)C2CC2)N(C)C)cc1 (stereo unspecified) | -15.1% (inactive)
56 | CCSc1nnc(C)n1-c1ccc(C(=O)O)cc1 | -3.32% (inactive)
57 | CCc1ccc(OCC(=O)Nc2ccc(-c3nc4ccccc4o3)c(O)c2)cc1 | -3.85% (inactive)
58 | O=C1c2ccc(-c3nc4ccccc4o3)cc2C(=O)N1Cc1cccnc1 | 6.12% (inactive)
59 | CC(C)NC(=O)c1ccc(-n2c(=S)[nH]c3ccccc3c2=O)cc1 | -2.47% (inactive)
60 | CCN(CC)S(=O)(=O)c1ccc(N2CCCC2)c(NC(=O)c2nn(C)c(=O)c3ccccc23)c1 | -4.45% (inactive)
61 | CCN(CC)S(=O)(=O)c1ccc2[nH]cc(C(=O)NCCc3ccccc3)c(=O)c2c1 | 4.1% (inactive)
62 | CCN(CC)S(=O)(=O)c1ccc2[nH]cc(C(=O)NCCN3CCCCCC3)c(=O)c2c1 | -8.55% (inactive)
63 | CCN(C(=O)c1cc(Cl)ccc1OC)c1ccccc1 | -7.73% (inactive)
64 | CCOC(=O)C1=C(C)C(c2cccc(Oc3ccccc3)c2)NC(=S)N1 (stereo unspecified) | 10.7% (inactive)
65 | COc1ccc(-c2csc(NS(=O)(=O)c3ccc([N+](=O)[O-])cc3)n2)cc1 | 1.1% (inactive)
66 | Cc1ccccc1-n1c2nc(=O)n(C)c(=O)c-2cc2ccccc21 | 0.96% (inactive)
67 | COc1ccc(-c2nc(-c3ccccn3)ncc2S(C)(=O)=O)cc1 | -1.3% (inactive)
68 | c1ccc(-c2nccc(-c3ccco3)n2)nc1 | 58.2% (inactive)
69 | Cc1ccc(-n2c3nc(=O)n(C)c(=O)c-3cc3ccccc32)cc1 | 10.4% (inactive)
70 | Cc1ccc(NC(=O)CSc2nc(=O)n(CCN3CCOCC3)c3c2CCCC3)cc1 | -2.61% (inactive)
71 | CCCS(=O)(=O)N1CCC(C(=O)NCCc2ccccc2)CC1 | 4.73% (inactive)
72 | CCc1cc(C(=O)Cc2ccccn2)c(O)cc1O | -1.89% (inactive)

Row | SMILES | inhibition
73 | CCc1cc(/C(Cc2ccccn2)=N\O)c(O)cc1O | -0.69% (inactive)
74 | CC(/C=C\c1ccccc1)=C/C(=O)O | -1.86% (inactive)
75 | CC(/C=C/c1ccc(C)o1)=C\C(=O)O | 8.65% (inactive)
76 | N#CC(C(=O)O)=C1CCCC1 | -4.52% (inactive)
77 | COc1ccc(COc2cc(-c3cccc(OC)c3)nc3ccc(NC(=O)c4ccc(Cl)cc4)cc23)cc1 | 56.2% (inactive)
78 | COc1ccc(COc2cc(-c3cccc(OC)c3)nc3ccc(NC(=O)c4ccc(N(C)C)cc4)cc23)cc1 | -16.9% (inactive)
79 | O=C(NC1CCN(S(=O)(=O)c2ccccc2F)CC1)c1ccco1 | -8.86% (inactive)
80 | COc1cccc(NC(=O)CN(C)C(=O)C2CC3C=CC2C3)c1 (stereo unspecified) | 0.94% (inactive)
81 | CCN(c1ccccc1)S(=O)(=O)c1ccc(Cl)c(NC(=O)CNCc2ccccc2OC)c1 | -4.74% (inactive)
82 | NS(=O)(=O)c1cccc(NC(=O)COc2ccc([N+](=O)[O-])cc2)c1 | -1.48% (inactive)
83 | O=C(NCc1ccc(F)cc1)C1(S(=O)(=O)c2ccc(Cl)cc2)CC1 | -0.39% (inactive)
84 | COc1ccccc1/C=C1\N=C(C(C)(C)C)OC1=O | 7.56% (inactive)
85 | CN(C)c1ccc(C=C2C(=O)OC(C)(C(C)(C)C)OC2=O)cc1 (stereo unspecified) | 0.2% (inactive)
86 | CCNc1nc2c(c(=O)[nH]c(=O)n2C)n1CC(C)C | -9.92% (inactive)
87 | CC(C)Cn1c(NCCN(C)C)nc2c1c(=O)[nH]c(=O)n2C | -4.76% (inactive)
88 | Cc1c(Cl)cccc1NC(=O)CSc1nnnn1C | 1.96% (inactive)
89 | COc1ccc(C(CCNCc2ccc(N(C)C)cc2)C(C)C)cc1 (stereo unspecified) | 10.7% (inactive)
90 | CC(C)Oc1ccc(C(CCNCc2ccc(O)cc2)c2ccccc2)cc1 (stereo unspecified) | 62.7% (inactive)
91 | CSc1ccc(CCNC(=O)c2cc(C)nn2-c2ccccc2)cc1 | 3.36% (inactive)
92 | COc1ccc(NC(=O)CCNC(=O)c2ccccc2)cc1S(N)(=O)=O | -4.86% (inactive)
93 | CCOC(=O)c1cc2ccc(OC)cc2oc1=O | 14% (inactive)
94 | COC(=O)c1ccc(COC(=O)c2cc3ccccc3oc2=O)cc1 | 15.8% (inactive)
95 | CCOC(=O)c1cc2c(ccc3ccccc32)oc1=O | 52.8% (inactive)
96 | CC(=O)c1ccc(COC(=O)c2cc3ccccc3oc2=O)cc1 | 13.6% (inactive)
